Results as given in the supplement of paper PMC10646978.
± gives the standard deviation.

Legend:
Conditions in all cases: modulator concentration 10 µM
[1] = test system: RAW-Dual (murine macrophage reporter line); experiment: NF-kB reporter (SEAP) activity fold change vs agonist alone; higher = enhanced NF-kB activity
Procedure, shortened: (§1)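 RAW-Dual murine macrophage reporter cells were seeded at 50 000 per well in 384-well plates and pre-incubated 1 hour at 37 °C with compound pin-transferred to 10 μM final. After 1 hour, a PRR agonist was added and cells incubated overnight. Supernatant NF-κB (SEAP, QUANTI-Blue, 620 nm absorbance) and IRF (Lucia luciferase, QUANTI-Luc, luminescence) signals were divided by the mean agonist-only control on the same plate to give fold change. Two replicate plates were averaged, with errors by propagation.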

[2] = test system: RAW-Dual (murine macrophage reporter line); experiment: IRF reporter (Lucia luciferase) activity fold change vs agonist alone; higher = enhanced IRF activity
Procedure, shortened: as §1

[3] = test system: RAW-Dual (murine macrophage reporter line); experiment: viability score (confluency relative to resting cells, overnight) (fraction); higher = more viable, active = viable (0.7 or more)
Procedure, shortened: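 RAW-Dual macrophages in 384-well plates were treated overnight with compound at 10 μM final. IncuCyte imaging recorded confluency, and IncuCyte software built two confluency masks across every imaged well. The viability score expresses confluency relative to resting cells and was judged against a cutoff, which a compound met only if both masks exceeded 70% of resting cells.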

[4] = agonist: CpG ODN 1826 0.5 ug/mL

SMILES	NF-kB reporter [1, 4]	NF-kB reporter ([1]; agonist: LPS 0.1 ug/mL)	NF-kB reporter ([1]; agonist: MPLA […])	IRF reporter ([2]; agonist: 3'3'-cGAMP 10 ug/mL)	IRF reporter ([2]; agonist: LPS 0.1 ug/mL)	IRF reporter ([2]; agonist: MPLA […])	viability score [3]
Br.O=S(=O)(c1ccc(-c2csc(Nc3ccc(Br)cc3)n2)cc1)N1CCOCC1	0.967 ± 0.084	1.08 ± 0.091	1.1 ± 0.046	0.951 ± 0.17	1.14 ± 0.049	0.903 ± 0.059	0.999 (active)
CC1CC(=O)C2=C(C1)OC(N)=C(C#N)C2c1cccc2ccccc12 (centres undefined)	1.04 ± 0.059	1.06 ± 0.065	1.03 ± 0.11	0.988 ± 0.033	1.26 ± 0.088	1.24 ± 0.14	1 (active)
COc1ccc(CNC2CCCc3ccccc32)cc1OC (centres undefined)	0.648 ± 0.24	1.1 ± 0.09	0.981 ± 0.11	0.713 ± 0.026	1.12 ± 0.14	1.5 ± 0.29	0.508 (inactive)
CCc1ccccc1Nc1nc(-c2sc(NC(C)=O)nc2C)cs1	0.65 ± 0.1	0.555 ± 0.052	0.582 ± 0.048	0.778 ± 0.028	1.3 ± 0.3	1.42 ± 0.26	0.536 (inactive)
COc1ccccc1OCCOCCOc1cccc(Br)c1	0.883 ± 0.14	1.05 ± 0.12	0.945 ± 0.087	1.05 ± 0.044	1.27 ± 0.29	1.36 ± 0.24	0.802 (active)
COc1cc2nc(N3CCN(C(=O)c4ccco4)CC3)nc(N)c2cc1OC.Cl	0.888 ± 0.21	1.12 ± 0.056	0.953 ± 0.079	0.9 ± 0.032	1.22 ± 0.14	1.33 ± 0.2	1 (active)
CC1CCc2nnc(OCC3CCCN3C)cc2C1 (centres undefined)	0.837 ± 0.051	0.793 ± 0.11	0.99 ± 0.059	0.972 ± 0.061	1.19 ± 0.25	1.22 ± 0.48	0.996 (active)
CCOc1ccccc1OCCCCOc1ccc(I)cc1	1.12 ± 0.18	1 ± 0.12	0.937 ± 0.11	0.967 ± 0.025	0.994 ± 0.098	1.18 ± 0.17	1 (active)
Cc1ccc(-c2ccc3nnc(CCC(=O)NCc4ccc(C(F)(F)F)cc4)n3n2)cc1C	0.671 ± 0.041	1.04 ± 0.086	1.04 ± 0.07	0.747 ± 0.047	1.15 ± 0.23	1.16 ± 0.41	0.94 (active)
O=C(CCc1ccc(O)cc1)c1c(O)cc(O)cc1OC1OC(CO)C(O)C(O)C1O (centres undefined)	1.37 ± 0.33	0.943 ± 0.047	0.963 ± 0.072	0.961 ± 0.066	0.98 ± 0.18	1.02 ± 0.14	1.01 (active)
CC(=O)Oc1ccc2c(c1)c(C(C)=O)c(C)n2C	0.859 ± 0.071	0.972 ± 0.1	0.963 ± 0.091	0.783 ± 0.028	1.13 ± 0.15	1.27 ± 0.25	1.02 (active)
O=C1c2ccccc2C(=O)C1c1ccncc1	0.885 ± 0.066	1.03 ± 0.059	0.944 ± 0.029	0.757 ± 0.046	0.924 ± 0.1	0.799 ± 0.068	0.994 (active)
CCN(CC)C(=O)C(=Cc1ccc(Br)cc1)NC(=O)c1ccccc1OC	1.06 ± 0.084	1.09 ± 0.11	1.09 ± 0.075	1.14 ± 0.028	1.61 ± 0.25	1.28 ± 0.12	1.01 (active)
O=[N+]([O-])c1ccc(CN2c3ccccc3C3=C(CCCC3)C23CCCCC3)cc1	0.959 ± 0.074	1.04 ± 0.08	0.936 ± 0.1	0.951 ± 0.057	1.33 ± 0.16	1.6 ± 0.27	1.03 (active)
Cc1ccc(NC(=O)C(C#N)=Cc2ccc(-c3cccc([N+](=O)[O-])c3)o2)cc1	1.07 ± 0.084	1.06 ± 0.094	0.904 ± 0.054	1 ± 0.076	1.46 ± 0.1	1.18 ± 0.14	1.01 (active)
CCCCCCCCCCCCCCCCOc1nc2ccc(C)cc2c(=O)o1	1.1 ± 0.32	1.09 ± 0.057	0.961 ± 0.13	0.921 ± 0.034	1.27 ± 0.15	1.08 ± 0.23	1 (active)
O=C(O)c1cc2nc(-c3ccc(Cl)c(Cl)c3)cc(C(F)(F)F)n2n1	0.958 ± 0.076	1.09 ± 0.06	0.973 ± 0.058	1.02 ± 0.031	1.66 ± 0.2	1.13 ± 0.11	1.01 (active)
Brc1ccc2ncnc(NCc3ccco3)c2c1	0.856 ± 0.14	1.98 ± 0.16	2.54 ± 0.3	0.373 ± 0.021	0.647 ± 0.12	0.7 ± 0.12	0.996 (active)
O=C(O)CCC(=O)Nc1ccc(Br)cn1	1.17 ± 0.098	1.02 ± 0.066	1.02 ± 0.04	1.02 ± 0.19	1.12 ± 0.14	0.938 ± 0.27	0.997 (active)
Cc1cc(CNS(=O)(=O)Cc2ccc(C(F)(F)F)cc2)c(C)o1	1.01 ± 0.087	0.963 ± 0.076	0.951 ± 0.044	1.26 ± 0.068	1.34 ± 0.083	1.37 ± 0.23	0.383 (inactive)
Cc1ccc(O)c(N=Nc2ccc(S(=O)(=O)O)cc2)c1	1.17 ± 0.11	1.15 ± 0.085	1.07 ± 0.043	1.01 ± 0.12	1.08 ± 0.16	1.07 ± 0.15	1.01 (active)
NC1CONC1=O (centres undefined)	1.25 ± 0.3	1.09 ± 0.11	1 ± 0.082	0.937 ± 0.033	1.2 ± 0.17	1.11 ± 0.12	0.991 (active)
Cc1ccccc1C(=O)Nc1ccc(C(=O)N2CCCC(N(C)C)c3ccccc32)cc1 (centres undefined)	1.05 ± 0.27	1 ± 0.05	0.929 ± 0.065	0.94 ± 0.046	1.15 ± 0.18	1.17 ± 0.13	1 (active)
COc1ccc(-c2cc(=O)oc3cc(OCc4cc5c(cc4Cl)OCO5)ccc23)cc1	0.738 ± 0.058	0.829 ± 0.13	1.08 ± 0.11	0.983 ± 0.053	1.17 ± 0.068	1.16 ± 0.15	1.01 (active)
COc1ccc(-n2ncc3c(Nc4cc(OC)c(OC)c(OC)c4)ncnc32)cc1	1.13 ± 0.05	0.938 ± 0.078	1.09 ± 0.085	0.821 ± 0.044	1.04 ± 0.26	1.28 ± 0.45	0.887 (active)
Cc1c(Cl)cccc1Nc1ccccc1C(=O)O	1.16 ± 0.17	1.14 ± 0.3	0.887 ± 0.052	0.938 ± 0.043	1.34 ± 0.26	1.13 ± 0.28	1 (active)
COc1c(OC)c2occc2c2oc(=O)ccc12	1.14 ± 0.32	0.86 ± 0.083	0.941 ± 0.059	0.551 ± 0.018	0.586 ± 0.17	0.67 ± 0.07	0.968 (active)
